Assay outcomes deposited in PubChem by National Center for Advancing Translational Sciences (NCATS).
Pol kappa inh-1 – inhibitors of human DNA polymerase kappa; purified Pol kappa, fluorescent DNA synthesis assay, 10 min; 0.53% of 400,000 active; Potency, µM (titrated, usually from 107 µM), actives largely listed as inhibitors; Q9UBT6
Target sequence (Q9UBT6 whole entry, looked up): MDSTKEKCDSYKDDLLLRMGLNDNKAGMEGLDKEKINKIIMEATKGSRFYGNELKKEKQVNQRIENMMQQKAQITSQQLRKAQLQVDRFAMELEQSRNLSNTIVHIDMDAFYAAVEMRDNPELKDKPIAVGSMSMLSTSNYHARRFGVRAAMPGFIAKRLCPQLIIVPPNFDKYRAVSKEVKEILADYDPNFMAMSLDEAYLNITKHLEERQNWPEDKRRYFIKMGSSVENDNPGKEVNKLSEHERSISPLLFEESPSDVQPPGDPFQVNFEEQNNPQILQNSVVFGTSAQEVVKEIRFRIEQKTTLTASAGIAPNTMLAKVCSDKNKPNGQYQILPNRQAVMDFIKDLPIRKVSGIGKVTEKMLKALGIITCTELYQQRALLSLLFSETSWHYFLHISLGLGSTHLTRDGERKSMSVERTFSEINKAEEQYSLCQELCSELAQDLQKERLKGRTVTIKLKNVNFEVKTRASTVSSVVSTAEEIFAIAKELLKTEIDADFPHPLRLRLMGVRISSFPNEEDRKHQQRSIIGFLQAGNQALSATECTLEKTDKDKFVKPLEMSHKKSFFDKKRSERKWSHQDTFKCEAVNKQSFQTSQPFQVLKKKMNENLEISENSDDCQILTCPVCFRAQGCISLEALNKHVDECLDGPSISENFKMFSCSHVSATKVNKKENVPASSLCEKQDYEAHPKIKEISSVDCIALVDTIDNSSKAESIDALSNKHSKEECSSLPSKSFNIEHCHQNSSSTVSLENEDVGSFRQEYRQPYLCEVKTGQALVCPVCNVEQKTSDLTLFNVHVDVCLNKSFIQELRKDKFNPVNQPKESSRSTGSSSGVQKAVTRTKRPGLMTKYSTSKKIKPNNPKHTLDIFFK
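Activity was followed as the change in fluorescence between reads at 0 and 10 min after starting the reaction with 50 nM substrate. Beforehand, 10 nM polymerase had been preincubated with compound for 15 min at room temperature.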
POLI inh – blocks human DNA polymerase iota activity | 1% of 390,000 active | Potency, µM (highest dose often 115 µM), most hits filed as inhibitors | Pol iota fluorescent replication assay, 10 min | AID 588590 | Q9UNA4
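Pol iota at 10 nM preincubated 15 min with compounds at room temperature; reaction started with fluorescent substrate, 50 nM final. Fluorescence read kinetically at 0 and 10 min; buffer-only wells as negative control.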
POLB inh – DNA polymerase beta (human) inhibition. Pol beta primer extension/strand displacement, fluorescence kinetic. 1.3% of 340,000 active. Potency, µM (titrated, usually from 114 µM), hits mostly inhibitors
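Curves were derived by four-parameter Hill fits of normalized qHTS data. The kinetic fluorescent primer-extension read was taken at 0 and 10 min after 50 nM substrate, following a 15 min room-temperature preincubation of 10 nM enzyme with compounds.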
Pol eta inh-1 – DNA polymerase eta (human) inhibition; 1.2% of 390,000 active; Q9Y253; recombinant Pol eta, fluorescent DNA replication assay; Potency, µM (highest dose often 114 µM), hits mostly inhibitors
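Pol eta (10 nM) was preincubated with compounds for 15 min at room temperature, after which fluorescent replication substrate (50 nM final) was added to start the reaction. Fluorescence was read kinetically at 0 and 10 min.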
FEN1 inh-1 – human FEN1 inhibition; 0.35% of 390,000 active; Recombinant FEN1 flap cleavage, fluorescence, 15 min; Potency, µM (series often up to 114 µM), actives largely listed as inhibitors; AID 588795; P39748; note: nearly all actives have a fitted effect of over 65% in size
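Potency values derive from four-parameter Hill fits of normalized qHTS data. The reaction used 10 nM FEN1 preincubated 15 min at room temperature with compound, then 50 nM DNA substrate, read at 0 and 15 min.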
TDP1 block – TDP1 (human) enzyme inhibition; Q9NUW8; recombinant TDP1, AlphaScreen DNA substrate cleavage; 0.28% of 350,000 active; Potency, µM (highest dose often 130 µM), hits mostly inhibitors; note: nearly all actives have a fitted effect of over 40% in size
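Enzyme-compound mixtures sat 15 min at room temperature, followed by a 5 min reaction with 15 nM final substrate and 10 min with AlphaScreen beads. Recombinant human Tdp1 was used at 1 nM final.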
TbPGK inh – TbPGK inhibition, hit validation; TbPGK coupled GAPDH assay, Kinase-Glo luminescence; shares compounds with Pol kappa inh-1; 79% of 500 active; Potency, µM (highest dose often 57.5 µM), hits mostly inhibitors; note: nearly all actives have a fitted effect of over 65% in size
Pol iota confirm – Human Pol iota inhibitor confirmatory assay; shares compounds with Pol kappa inh-1; Pol iota primer extension, TAMRA/BHQ fluorescence; Potency, µM, most hits filed as inhibitors; 77% of 1,500 active; AID 720496
Pol kappa inh-2 – confirmation of human DNA polymerase kappa inhibitors. purified Pol-kappa, fluorescent strand-displacement substrate. AID 720501. 76% of 920 active. shares compounds with Pol eta inh-1. Potency, µM, usual class: inhibitors
Pol eta inh-2 – confirmation of human DNA polymerase eta inhibitors; shares compounds with Pol eta inh-1; Pol eta primer extension, TAMRA/BHQ fluorescence, 10 min; Potency, µM, most hits filed as inhibitors; 64% of 2,600 active
FEN1 inh-2 – FEN1 inhibition, cherry-pick retest; shares compounds with FEN1 inh-1; FEN1 flap cleavage, TAMRA/BHQ2 fluorogenic DNA substrate; Potency, µM, hits mostly inhibitors; 79% of 880 active; AID 720498; note: nearly all actives have a fitted effect of over 60% in size
Each line names hits and unclear results; the compound was inactive in the other large screens (follow-up assays come after a bar, where shown). Sampled rows, rich in hits. Any-hit rate of the full collection: about 2.4%. Calls come from the whole dose curve; as a rule, active = well fitted curve in the direction sought with a large enough effect; inconclusive = small, poorly fitted or top-dose-only effect, or another doubt; inactive = no such curve, though single readings can be large; an effect the other way counts as inactive or inconclusive.

CCC(CC)C(=O)Nc1c(C(=O)N2CCN(c3ccccc3F)CC2)oc2ccccc12	none
COc1cc(C2c3c([nH]c(=O)[nH]c3=O)Nc3ccc4ccccc4c32)cc(OC)c1OC (stereo not given)	Pol kappa inh-1 25µM, POLI inh 18µM, Pol eta inh-1 79µM, FEN1 inh-1 28µM (no result: TDP1 block) | Pol iota confirm 42 | Pol eta inh-2 60 | FEN1 inh-2 30
CC(=O)c1c(C)nc(-c2ccc(Cl)cc2)nc1N	none
COCCNC(=O)C1Nc2ccc(C(F)(F)F)cc2C2C=CCC12 (stereo not given)	POLI inh inconclusive (no result: POLB inh, TDP1 block)
CC1CCCCN1C(=O)c1cnn2c1NC(=C1CC1)C=C2C(F)F (stereo not given)	none (no result: POLB inh, Pol eta inh-1, TDP1 block)
COc1cc(-c2cc(=O)c3c(O)c(OC)c(OC)c(O)c3o2)ccc1O	Pol kappa inh-1 25µM, POLI inh inconclusive, POLB inh 7.1µM, Pol eta inh-1 7.1µM, FEN1 inh-1 inconclusive | Pol iota confirm 7.5 | Pol eta inh-2 27 | FEN1 inh-2 34
Cc1ccc(Sc2ccc(/C=C3/C(=O)NN(c4ccccc4)C3=O)o2)cc1	Pol kappa inh-1 inconclusive, POLB inh inconclusive, Pol eta inh-1 22µM | Pol iota confirm 67 | Pol kappa inh-2 24 | Pol eta inh-2 inconclusive
O=C(NCCc1ccc(Cl)cc1)c1nc(-c2cccc(F)c2)n2c1CCCCC2	none
NC(=S)n1[nH]c(-c2ccc([N+](=O)[O-])cc2)c(N=Nc2cccc([N+](=O)[O-])c2)c1=O	Pol kappa inh-1 inconclusive, POLI inh inconclusive, Pol eta inh-1 28µM, FEN1 inh-1 45µM, TDP1 block inconclusive | TbPGK inh 13µM | Pol iota confirm 67 | Pol eta inh-2 48 | FEN1 inh-2 43
O=C(COc1ccccc1C(=O)N/N=C\c1ccc(O)c(O)c1)N/N=C/c1ccc(O)c(O)c1	Pol kappa inh-1 0.71µM, POLB inh 0.28µM, FEN1 inh-1 1.6µM | TbPGK inh 0.29µM | Pol iota confirm 0.42 | Pol eta inh-2 0.34 | FEN1 inh-2 17
COC(=O)c1c(NC(=O)c2ccc(S(=O)(=O)N3CCCCC3)cc2)sc2c1CCN(C)C2	none
COc1cc2nc(N3CCOCC3)nc(NC3CC3)c2cc1OC	none (no result: POLB inh, Pol eta inh-1, TDP1 block)
CCOc1ccc(NC(=O)CSC2=Nc3ccccc3C3=NC(CC(=O)NCc4ccc5c(c4)OCO5)C(=O)N23)cc1 (stereo not given)	Pol eta inh-1 inconclusive
CN(C)CCNC(=O)c1cccc2nc3cccc(F)c3nc12	Pol kappa inh-1 inconclusive, POLI inh 89µM, Pol eta inh-1 inconclusive, FEN1 inh-1 14µM (no result: POLB inh, TDP1 block) | Pol iota confirm 42 | Pol kappa inh-2 17 | FEN1 inh-2 19
C=C1c2cccc(O)c2C(O)=C2C(=O)[C@]3(O)C(O)=C(C(N)=O)C(=O)[C@@H](N(C)C)[C@@H]3[C@@H](O)[C@H]12	Pol kappa inh-1 6.3µM, POLI inh 2.8µM, POLB inh 11µM, Pol eta inh-1 32µM, FEN1 inh-1 inconclusive (no result: TDP1 block) | Pol iota confirm 7.5 | Pol kappa inh-2 3.8 | Pol eta inh-2 13 | FEN1 inh-2 34
Cc1nc(S/C(=C\c2ccc(-c3ccc(C(=O)O)c(Cl)c3)o2)C(=O)O)n[nH]1	Pol kappa inh-1 8.9µM, POLI inh 3.2µM, POLB inh 10µM, Pol eta inh-1 5µM, FEN1 inh-1 inconclusive, TDP1 block 3.2µM | TbPGK inh 15µM | Pol iota confirm 17 | Pol eta inh-2 5.4 | FEN1 inh-2 43
COc1cc(/C=C2\SC(=O)N(CC(=O)Nc3cccc(C)c3)C2=O)cc([N+](=O)[O-])c1O	POLI inh inconclusive, Pol eta inh-1 22µM, FEN1 inh-1 inconclusive | TbPGK inh inconclusive | Pol iota confirm 75 | Pol eta inh-2 48 | FEN1 inh-2 76
Cc1ccccc1OCCCCn1c(-c2ccc(Cl)cc2)nc2ccccc2c1=O	none (no result: TDP1 block)
CC(=O)Nc1cccc(NC(=O)CSc2nnc(NC(=O)c3ccco3)s2)c1	Pol eta inh-1 inconclusive
O=C(O)c1ccc(-n2cccc2/C=C2/SC(=O)N(CC(=O)N3CCCC3)C2=O)cc1	Pol kappa inh-1 7.1µM, POLI inh 3.5µM, POLB inh 2µM, Pol eta inh-1 1.8µM, FEN1 inh-1 40µM, TDP1 block 50µM | TbPGK inh 5.8µM | Pol iota confirm 5.3 | Pol eta inh-2 6.7
CN(C)S(=O)(=O)N(CC(=O)Nc1ccc(F)c(F)c1)c1ccccc1	POLB inh inconclusive, Pol eta inh-1 inconclusive
COc1cccc(N=c2oc3ccc(OC)cc3cc2-c2nc3ccccc3[nH]2)c1	POLI inh inconclusive, POLB inh inconclusive, Pol eta inh-1 45µM, FEN1 inh-1 inconclusive | Pol iota confirm 34 | Pol eta inh-2 76
Cc1c(N=Nc2c(-c3ccc([N+](=O)[O-])cc3)[nH]n(C(N)=S)c2=O)cccc1[N+](=O)[O-]	Pol kappa inh-1 inconclusive, POLI inh inconclusive, Pol eta inh-1 50µM, FEN1 inh-1 inconclusive | Pol iota confirm inconclusive | Pol eta inh-2 inconclusive | FEN1 inh-2 67
Nc1[nH]n(-c2ccccc2)c(=O)c1N=Nc1ccccc1[N+](=O)[O-]	POLI inh inconclusive
COc1ccc(NC(=O)N2CC[C@@]3(CCCN(C(=O)c4cccc(F)c4)C3)C2)cc1	none (no result: POLI inh, POLB inh, Pol eta inh-1, FEN1 inh-1, TDP1 block)
CC(C)[C@@H](OCc1ccccc1)[C@H](C)/C=N\O[C@@H](C)c1cn([C@@H]2COC[C@@H]2O)nn1	none (no result: Pol kappa inh-1, POLI inh, POLB inh, Pol eta inh-1, FEN1 inh-1)
Cc1ccc(NC(=O)COC(=O)c2ccccc2OCC(=O)Nc2ccc(Br)cc2)c(Br)c1	none (no result: POLB inh, Pol eta inh-1, TDP1 block)
